In the supplement of paper PMC10515830:
Where a name gives a salt, the structure may show the parent alone.

Test system: Danio rerio larvae (5 dpf)
Assay: difference in startle response vs DMSO (percentage points); higher = stronger startle than DMSO
Conditions: 10 µM; exposure time 6 h
Summary of the method: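 Wild-type 5 dpf zebrafish larvae in 96-well plates were given 100 µL egg water containing library compound at 10 µM final for 6 h. After 3 h of exposure, plates at 28.5 ℃ were photographed every 6 s during a 3-h programme of moving lines and 100 ms, 400Hz tones. Z-LaP Tracker (a DeepLabCut model) quantified each behaviour, averaged over 48 larvae per compound. Values are the compound mean minus the DMSO-vehicle control, in percentage points.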

Row | Structure (SMILES) | difference in startle response
1 | Cc1nc2n(c(=O)c1CCN1CCC(c3noc4cc(F)ccc34)CC1)CCCC2 [Risperidone] | 5.09
2 | CC(C)c1c(C(=O)Nc2ccccc2)c(-c2ccccc2)c(-c2ccc(F)cc2)n1CC[C@@H](O)C[C@@H](O)CC(=O)O [Atorvastatin (calcium salt hydrate)] | -0.915
3 | N=C(N)NCCC[C@@H](NC(=O)[C@@H]1CCCN1C(=O)[C@@H]1CSSCCC(=O)N[C@@H](Cc2ccc(O)cc2)C(=O)N[C@@H](Cc2ccccc2)C(=O)N[C@@H](CCC(N)=O)C(=O)N[C@@H](CC(N)=O)C(=O)N1)C(=O)NCC(N)=O [Desmopressin (trifluoroacetate salt)] | -0.652
4 | CC(=O)OCC(CCn1cnc2cnc(N)nc21)COC(C)=O [Famciclovir] | 6.99
5 | COC(=O)/C=C/C(=O)OC [Dimethyl fumarate] | -1.87
6 | CC(C)OC(=O)[C@H](C)N[P@](=O)(OC[C@H]1O[C@@H](n2ccc(=O)[nH]c2=O)[C@](C)(F)[C@@H]1O)Oc1ccccc1 | -4.12
7 | CCN(CC)C(=O)[C@@]1(c2ccccc2)C[C@H]1CN [Levomilnacipran (hydrochloride)] | 0.949
8 | Cc1ccc(N(CC2=NCCN2)c2cccc(O)c2)cc1 [Phentolamine (mesylate)] | 0.261
9 | COc1ccc(C[C@@H](C)NC[C@H](O)c2ccc(O)c(NC=O)c2)cc1 [Arformoterol (tartrate)] | -8.57
10 | COC(=O)[C@H]1[C@H]2C[C@@H]3c4[nH]c5cc(OC)ccc5c4CCN3C[C@H]2C[C@@H](OC(=O)c2cc(OC)c(OC)c(OC)c2)[C@@H]1OC [Reserpine] | -7.69
11 | CO[C@H]1/C=C/O[C@@]2(C)Oc3c(C)c(O)c4c(O)c(c(/C=N/N5CCN(C6CCCC6)CC5)c(O)c4c3C2=O)NC(=O)/C(C)=C\C=C\[C@H](C)[C@H](O)[C@@H](C)[C@@H](O)[C@@H](C)[C@H](OC(C)=O)[C@@H]1C [Rifapentine] | -0.153
12 | CN(C)CCOC(C)(c1ccccc1)c1ccccn1 (stereo not drawn) [Doxylamine (succinate)] | -2.91
13 | CC1=NN(c2ccc(C)c(C)c2)C(=O)/C1=N\Nc1cccc(-c2cccc(C(=O)O)c2)c1O [Eltrombopag] | -0.303
14 | CN1C(CCl)Nc2cc(Cl)c(S(N)(=O)=O)cc2S1(=O)=O (stereo not drawn) [Methyclothiazide] | 4.44
15 | Nc1ccc(O)c(C(=O)O)c1 [5-Aminosalicylic Acid] | 0.822
16 | CCOc1cc(CC(=O)N[C@@H](CC(C)C)c2ccccc2N2CCCCC2)ccc1C(=O)O [Repaglinide] | 7.77
17 | COc1ccc(Cl)cc1C(=O)NCCc1ccc(S(=O)(=O)NC(=O)NC2CCCCC2)cc1 [Glyburide (potassium salt)] | 5.16
18 | C#Cc1cccc(Nc2ncnc3cc(OCCOC)c(OCCOC)cc23)c1 [Erlotinib] | -6.74
19 | CCCc1c2oc(C(=O)O)cc(=O)c2cc2c(=O)cc(C(=O)O)n(CC)c12 [Nedocromil (sodium salt)] | 3.78

Row | Structure (SMILES) | difference in startle response
20 | NCc1ccc(S(N)(=O)=O)cc1 [Mafenide] | 7.01
21 | C[C@H]1O[C@H](O[C@H]2[C@H](O)[C@@H](O)[C@@H](O[C@H]3[C@H](O)[C@@H](O)C(O)O[C@@H]3CO)O[C@@H]2CO)[C@H](O)[C@@H](O)[C@@H]1N[C@H]1C=C(CO)[C@@H](O)[C@H](O)[C@H]1O (stereo partly drawn) [Acarbose] | -8.81
22 | NC1=NCC2c3ccccc3Cc3ccccc3N12 (stereo not drawn) [Epinastine (hydrochloride)] | -2.41
23 | CCCc1nc2c(C)cc(-c3nc4ccccc4n3C)cc2n1Cc1ccc(-c2ccccc2C(=O)O)cc1 [Telmisartan] | -11.8
24 | COc1ccc(-n2nc(C(N)=O)c3c2C(=O)N(c2ccc(N4CCCCC4=O)cc2)CC3)cc1 [Apixaban] | -6.58
25 | Cc1c(O)c(=O)ccn1C [Deferiprone] | -1.15
26 | Nc1nc(Cl)nc2c1ncn2[C@H]1C[C@H](O)[C@@H](CO)O1 [Cladribine] | -0.563
27 | CC(=O)CC(c1ccccc1)c1c(O)c2ccccc2oc1=O (racemic) [(±)-Warfarin] | -1.45
28 | Nc1nc(O)c2ncn(CCC(CO)CO)c2n1 [Penciclovir] | 12.1
29 | CCCNC(C)C(=O)Nc1c(C)csc1C(=O)OC (stereo not drawn) [Articaine (hydrochloride)] | -2.43
30 | COC(=O)C1=C(C)NC(C)=C(C(=O)OCC(C)C)C1c1ccccc1[N+](=O)[O-] (stereo not drawn) [Nisoldipine] | -9.87
31 | CC(C)c1nc(CN(C)C(=O)N[C@H](C(=O)N[C@@H](Cc2ccccc2)C[C@H](O)[C@H](Cc2ccccc2)NC(=O)OCc2cncs2)C(C)C)cs1 [Ritonavir] | 0.564
32 | NC(=O)N[C@@H](CCC(=O)O)C(=O)O [N-Carbamyl-L-Glutamic Acid] | -0.75
33 | N=C(N)NC(=O)c1nc(Cl)c(N)nc1N [Amiloride (hydrochloride) (hydrate)] | -1.2
34 | Cc1c(OCC(F)(F)F)ccnc1C[S+]([O-])c1nc2ccccc2[nH]1 (stereo not drawn) [Lansoprazole] | -2.87
35 | NNC(=O)c1ccncc1 [Isoniazid] | 4.93
36 | C[C@@H]1O[C@@H]1P(=O)(O)O [Fosfomycin Trometamol] | -4.33
37 | N#Cc1ccc(C(c2ccc(C#N)cc2)n2cncn2)cc1 [Letrozole] | -5.86
38 | Nc1nc(-n2cc(C(=O)O)c(=O)c3cc(F)c(N4CC(O)C4)c(Cl)c32)c(F)cc1F [Delafloxacin] | 12.8
